Screening data: PubChem, National Center for Advancing Translational Sciences (NCATS)
Shown are actives, neighbours in structure and some others; about 13% of the full set was active somewhere.
HCV inhibitor = blocks hepatitis C virus | Huh7.5.1 HCVcc-Cre infection, luciferase reporter, 44 h | Potency, µM (series often up to 41.8 µM), for the others: at the highest dose activity change, negative = inhibition, usual class: inhibitors | 340,000 tested, 3.4% active; active means well fitted inhibition curve with a large enough effect; inconclusive means small, poorly fitted or top-dose-only effect, or another doubt; inactive means no such curve, though single readings can be large or run the other way; further: potency means the concentration at half of the fitted maximal effect; on the % scale 0 is the no-effect control and ±100 the full control effect
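Cells seeded at 1,000/well and cultured 4 h, then compounds added followed by HCVcc-Cre virus (~0.5 moi). After 44 h further culture, luciferase substrate was added, plates held 15 min at room temperature, and luminescence read for 15 sec.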
CHX counter = affects cycloheximide protein synthesis inhibition readout, counter-screen | cell reporter, cycloheximide protein synthesis inhibition counterscreen | max response, % | 300,000 tested, 12% active | AID 2314; in the data active means max response mostly above about 13%, no sharp cut-off; inactive means mostly below about 14%; further: read at 38.3 µM for the half of the compounds with a filed dose; 0% is about no effect
MARV entry inh = blocks Marburg virus binding to or entry into cells | 300,000 tested, 1.8% active | Potency, µM (highest dose often 37.8 µM), inactives show at the top dose activity change, negative = inhibition, usual class: inhibitors | Marburg virus pseudotyped entry inhibition, cell reporter; calls by dose curve; tested in HEK293 cells; further: potency means the concentration at half of the fitted maximal effect; on the % scale 0 is the no-effect control and ±100 the full control effect
Shiga toxin inh = Shiga toxin inhibition | Vero cells, Shiga toxin protein synthesis inhibition reporter | inhibition, % at 38.7 µM | 290,000 tested, 9.2% active; in the data active means inhibition mostly above about 28%, no sharp cut-off; inactive means mostly below about 43%; further: 0% is about no effect
Lassa entry inh = blocks Lassa virus binding to or entry into cells; Lassa virus pseudotype entry inhibition, cell reporter; Potency, µM (doses to about 37.9 µM), for inactives: at the top dose activity change, negative = inhibition, most hits filed as inhibitors; 300,000 tested, 1.2% active; AID 540256; calls by dose curve; tested in HEK293 cells; further: potency means the concentration at half of the fitted maximal effect; on the % scale 0 is the no-effect control and ±100 the full control effect; nearly all actives have a fitted effect of over 50% in size
FMDV antiviral = foot and mouth disease virus antiviral activity. FMDV antiviral cell-based qHTS. Potency, µM (highest dose often 57.9 µM), for inactives: top-dose activity change, negative = inhibition, most hits filed as inhibitors. 410,000 tested, 1.2% active. AID 1159524; calls by dose curve; tested in HEK293T cells; further: read-out not given here; potency means the concentration at half of the fitted maximal effect; on the % scale 0 is the no-effect control and ±100 the full control effect; nearly all actives have a fitted effect of over 45% in size
The depositor's hits bear a star; ? = inconclusive; nt = not tested or not shown; [ ] = dose if it differs, or a comment.

SMILES | HCV inhibitor | CHX counter | MARV entry inh | Shiga toxin inh | Lassa entry inh | FMDV antiviral
O=S(=O)(CC(O)COc1ccccc1Cl)c1ccccc1 (stereo unspecified) | -5% | -2 | 0% | 45 | -13% | 0%
CC(=O)c1cccc(NC(=O)c2ccc([N+](=O)[O-])o2)c1 | ? | nt | ? | nt | ? | 2%
O=C(/C=C/c1ccccc1)c1c(O)n(CCc2ccccc2)c(=O)[nH]c1=O | 32% | 1 | ? | -13 | -20% | 13µM*
COc1ccc(NC(=O)CSc2cn(CCNC(=O)c3c(F)cccc3F)c3ccccc23)cc1 | nt | nt | -19%[46.1 µM] | nt | -8%[46.1 µM] | 22%
COC(=O)CCN(c1ccccc1)S(=O)(=O)c1cc(-c2cc(C)no2)ccc1OC | -25% | -3 | -13%[46.1 µM] | -4 | ? | 11%
Cc1cc(C)c2nc(-c3ccccc3)ccc2c1 | nt | nt | nt | nt | nt | 45%
O=C(CC1C[C@H](C(=O)N2CCOCC2)[C@@]2(CCC3CCCC3)c3[nH]c4ccccc4c3CCN2C1=O)NCCN1CCOCC1 (stereo partly specified) | -11% | nt | nt | nt | nt | 8%
Cc1ccc(C)c(S(=O)(=O)N2CCCOC2CNC(=O)C(=O)NCCN2CCOCC2)c1 (stereo unspecified) | -2% | 4 | 9% | -2 | -3% | -4%
CCc1ccc(C(=O)NNc2ccc(Cl)cc2)cc1 | -7% | 48* | nt | 59* | nt | 42%
COc1ccc(C2CC(c3ccccc3)=NN2C(=O)c2ccc(F)cc2)cc1 (stereo unspecified) | 14% | 11 | 4% | -2 | -12% | 3%
CCOC(=O)c1c(-c2ccc(C)cc2)csc1NC(=O)CCN1CC(C)OC(C)C1 (stereo unspecified) | -27% | 0 | ? | -9 | ? | 28µM*
COc1cccc(-c2sc3ccc(OC)cc3c2-c2ccc(OC)cc2F)c1 | -7% | nt | nt | nt | nt | 30%
CCOC(=O)c1c(C)[nH]c(C(=O)COC(=O)/C=C/c2ccc(OC(F)F)cc2)c1C | 2% | -1 | -7% | -9 | -2% | -9%
COc1ccc(/C=N/N=C2/SCC(=O)N2Cc2ccccc2)cc1 | -18% | 47* | ? | 86* | ? | 40%
O=C(NC(C(=O)c1ccccc1)N1CCOCC1)c1ccccc1 (stereo unspecified) | 2% | 16* | 10% | 31 | 6% | 9%
O=C(/C=C/c1ccc2ccccc2n1)c1cc(Br)ccc1O | 9% | 43* | nt | 80* | nt | 50%
COc1ccc(C2Nc3ccccc3C(=O)N2c2ccccc2)cc1CSc1ccccn1 (stereo unspecified) | 13% | 8 | 7% | 2 | -5% | -20%
O=C(CN1CCN(S(=O)(=O)c2ccc(F)cc2)CC1)Nc1ccc2c(c1)OCCO2 | -16% | -2 | 12% | 31 | 8% | 0%
COc1cccc(Cn2c(=O)c(-c3cccs3)nc3cncnc32)c1 | nt | nt | nt | nt | nt | 0%
CC(C)(C)n1[nH]c2c3c(ccc2c1=O)C(=O)c1ccccc1C3=O | ? | 24* | ? | 44 | ? | 0%
CCCCCCCCOC(=O)c1c(CSC(=N)N)n(C)c2cc(Br)c(OC(C)=O)cc12 | 11µM* | -3 | nt | -10 | nt | ?
COc1ccc(C(CNC(=O)c2cccc(Br)c2)N2CCCC2)cc1 (stereo unspecified) | ? | -4 | 12µM* | -7 | ? | -1%
CCCCc1nc2cc(C(=O)N3CCCCC3CC(=O)OCC)ccc2o1 (stereo unspecified) | nt | 31* | 10% | 37 | 6% | 50%
O=C(c1ccc(F)c([N+](=O)[O-])c1)N1CC2CC(C1)c1cccc(=O)n1C2 (stereo unspecified) | -12% | 44* | nt | 105* | nt | -2%
COc1ccccc1S(=O)(=O)Cc1ccc(C(=O)N2CCN(c3cccc(Cl)c3)CC2)o1 | 13µM* | 11 | -30% | -3 | ? | 18µM*
SMILES | HCV inhibitor | CHX counter | MARV entry inh | Shiga toxin inh | Lassa entry inh | FMDV antiviral
O=c1cc(Cl)[nH]c(=O)n1CCNc1ncc(C(F)(F)F)cc1Cl | 15% | 36* | -11% | 94* | ? | 14%
O=C(N/N=C/c1cn(-c2cccs2)nc1-c1ccccc1)c1ccccc1Br | 7.1µM* | 25* | -28% | 55 | -13% | 17%
O=C(N/N=C/c1cccs1)c1ccc2ncccc2c1 | -9% | 18 | -7%[46.1 µM] | 46* | -14%[46.1 µM] | 19%
O=C(CC(=O)c1ccccc1O)c1cccc(F)c1 | -11% | 34* | ? | 56* | ? | 11%
CC(C)c1nc(CNC(=O)c2cc(COc3c(F)cccc3F)on2)cs1 | 10% | 1 | -24%[46.1 µM] | -3 | 0% | -10%
O=C(COC(=O)COc1ccccc1)Nc1ccc(Br)cc1F | 16% | nt | -4% | nt | ? | -12%
CC(=O)NCCCC(=O)NC(CCC(=O)OCc1ccccc1)C(=O)OCc1ccccc1 (stereo unspecified) | -6% | 2 | nt | -5 | nt | -6%
COc1ccccc1CCn1c(=O)c(-c2cc(F)cc(F)c2)nc2cncnc21 | nt | nt | nt | nt | nt | -11%
COc1ccc(N2CCN(C(=O)Cn3nc(Cc4cccnc4)c4ccccc4c3=O)CC2)cc1 | nt | nt | -7%[46.1 µM] | nt | 10%[46.1 µM] | -24%
O=C(NCC(=O)N1CCN(Cc2ccccc2)CC1)c1ccc(Br)cc1 | ? | 1 | ? | -2 | 7%[46.1 µM] | -21%
O=C(/C=C/c1ccc(O)cc1)c1ccccc1O | nt | nt | nt | nt | nt | -32%
CCOCCCNC(=O)C(NC(=O)c1ccc2c(c1)OCO2)c1ccc(Cl)cc1 (stereo unspecified) | -21% | -4 | -12% | -4 | 1% | -12%
Cc1ccc(Nc2nc(CSc3nnc(-c4ccncc4)n3C)cs2)cc1 | -26% | 25* | ? | 54* | ? | -40%
COc1ccccc1C(=O)C1CCCN(C(=O)CCC(=O)c2ccccc2)C1 (stereo unspecified) | -2% | 12* | -23%[46.1 µM] | 22 | ? | -14%
CC(C)N(C(=O)CSc1nnc(C2CC2)n1C1CC1)c1ccccc1 | 2% | nt | -24%[46.1 µM] | nt | -12% | -11%
Cc1ccc(C(=O)O/N=C/c2c(N3CCOCC3)n(C)c3ccccc23)cc1 | 6.3µM* | -3 | ? | -8 | ? | -5%
COc1cc(OC)c(C(=O)/C=C/c2ccc(OCc3ccccc3)c(OC)c2)c(OC)c1 | ? | 5 | 11µM* | 6 | ? | ?
CCN(CC)CCN1C(=O)/C(=C\c2ccc(Cl)c([N+](=O)[O-])c2)SC1=Nc1ccc(OC)cc1 | ? | -2 | ? | -8 | ? | 25µM*
CCOc1cc2c(cc1OCC)C(CC(=O)O)N(C(=O)Nc1ccc(Br)c(C)c1)CC2 (stereo unspecified) | nt | nt | nt | nt | 2%[46.1 µM] | 16%
O=C(CC[C@H]1O[C@@H](n2cnc3c(NC(=O)c4ccccc4)ncnc32)[C@H](O)[C@@H]1O)NCC(c1ccccc1)c1ccccc1 | nt | nt | nt | nt | nt | -10%
CC(C)NC(=O)CC(=O)N/N=C/c1ccc(Br)cc1 | -2% | 5 | 1% | 6 | 6% | nt
CC(=NNC(=S)N1CCCC1)c1ccccn1 | nt | nt | nt | nt | nt | 14%
C/C(=N\NC(=O)c1ccc(Cl)cc1)c1cccnc1 | 5% | 29* | -20%[46.1 µM] | 44 | ? | 16%
C/C(=N\NC(=O)COc1ccccc1-c1ccccc1)c1ccc(O)cc1O | 11µM* | -4 | nt | -7 | nt | 0%
O=C1CCC(C(=O)Nc2ccc([N+](=O)[O-])cc2)N1 (stereo unspecified) | -17% | nt | ? | nt | -2% | -15%
O=C(/C=C/c1ccco1)Nc1ccccc1N1CCCCC1 | ? | 24* | nt | 92* | nt | -2%
Nc1cccc(-c2nc3ccc(C(=O)c4ccccc4)cc3[nH]2)c1 | ? | 33* | nt | 61* | nt | 23%
O=C(Nc1ccc(S(=O)(=O)Nc2ncccn2)cc1)c1ccccc1Cl | 10% | 0 | nt | 38 | 2%[46.1 µM] | 7%
CCc1c(C#N)c(SCCC(=O)Nc2ccc(C)cc2)nc2c1C(=O)CC(C)(C)C2 | 8.9µM* | -6 | 1% | -3 | -4% | -9%
O=c1cc(CSc2nnc(-c3cccs3)n2Cc2ccccc2)nc2sc3ccccc3n12 | ? | 7 | ? | 13 | -26% | 16µM*
